E-sel TNF inh: E-selectin induction blockers in HUVEC – imaging, immunofluorescence, high content, primary screen. HUVEC TNFa-induced E-selectin immunofluorescence. inhibition, % at 2 µM. 120,000 compounds, 0.71% hits;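 active means inhibition above the batch mean plus 3 SD, and confirmed as a hit on visual image review, cut at about 43% in these data; inconclusive means passes the inhibition cutoff but fails visual image review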;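 further: 0% = TNF-stimulated DMSO wells and 100% = unstimulated control wells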
TNFa cytotox: cytotoxicity in TNFa-stimulated HUVEC, primary screen, cytotoxicity control for VCAM1 expression modulator project, imaging, Hoechst nuclei count; HUVEC TNFalpha-stimulated, Hoechst cell count; cell count reduction, % at 2 µM; 93,000 compounds, 0.17% hits; AID 848, 2007;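 active means cell count reduction exceeding the screen mean by over 5 SD, scaled to untreated wells per plate, cut at about 78% in these data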;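 further: cells counted after 24 h of TNF alpha exposure following the 1 h pretreatment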
VCAM1 TNFa inh: inhibitors of TNFa-induced VCAM1 expression, primary screen, imaging, HUVEC, TNFa stimulus, immunofluorescence | 95,000 compounds, 0.48% hits | HUVEC TNFa-induced VCAM-1 immunofluorescence, high-content imaging | inhibition, % at 2 µM | AID 802, 2007;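 active means inhibition above the batch mean plus 3 SD, with images confirmed as a hit by eye, cut at about 37% in these data; inconclusive means inhibition above that limit but hit not confirmed in images; inactive means inhibition not above that limit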;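 further: 0% = TNF-stimulated DMSO wells and 100% = unstimulated control wells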
PLAP activator: PLAP enzyme activators, biochemical, luminescence, HTS; Alkaline phosphatase, placental type (Homo sapiens), P05187; purified PLAP enzyme, luminescent substrate read-out; stronger effect = higher value; activation fold at 20 µM; 96,000 compounds, 1.2% hits; AID 696, 2007; in the data active means activation fold above about 2
Target sequence (P05187 whole entry, looked up): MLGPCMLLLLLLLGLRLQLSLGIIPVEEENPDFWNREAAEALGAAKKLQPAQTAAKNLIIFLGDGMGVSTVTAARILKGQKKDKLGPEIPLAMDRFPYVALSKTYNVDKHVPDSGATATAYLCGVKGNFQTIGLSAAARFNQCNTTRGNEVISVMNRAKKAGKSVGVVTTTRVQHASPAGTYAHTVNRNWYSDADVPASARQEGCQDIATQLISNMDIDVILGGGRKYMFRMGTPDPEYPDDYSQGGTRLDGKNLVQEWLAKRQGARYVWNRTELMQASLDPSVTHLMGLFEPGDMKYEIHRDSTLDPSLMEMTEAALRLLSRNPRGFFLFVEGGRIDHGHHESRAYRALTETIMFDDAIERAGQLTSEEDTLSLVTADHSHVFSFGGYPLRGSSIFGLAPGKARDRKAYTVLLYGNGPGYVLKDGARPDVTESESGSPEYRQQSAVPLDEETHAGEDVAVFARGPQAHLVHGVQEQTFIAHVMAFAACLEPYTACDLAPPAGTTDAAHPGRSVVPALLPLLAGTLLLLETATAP
cytoskel mod: modifiers of F-actin cytoskeleton organization, primary screen, imaging, HUVEC, phalloidin staining, high-content imaging. inhibition, % at 2 µM. 91,000 compounds, 0.18% hits. AID 836, 2007. HUVEC TNFa F-actin phalloidin imaging;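 active means inhibition above the batch mean plus 3 SD and confirmed as a hit by visual image inspection, cut at about 30% in these data, passing the limit was not always enough; inconclusive means above the inhibition threshold but rejected on visual inspection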
* hit, by the source's call; ? = inconclusive; / = not tested or not shown. An excerpt weighted towards active compounds, which were near 2% of everything screened.

SMILES	E-sel TNF inh	TNFa cytotox	VCAM1 TNFa inh	PLAP activator	cytoskel mod
COc1ccc2nc(Nc3nc(C)c(CCC(C)C)c(=O)[nH]3)nc(C)c2c1	21.4	-7.6	0.6	2.3*	-12.7
O=C(NC1=NCCS1)C1Cc2ccccc2CN1C(=O)c1ccccc1 (centres undefined)	/	-9.7	-2.1	2.1*	-2.1
O=C(NCCCN1CCc2ccccc2C1)Nc1ccc(Br)cc1	-19.6	-20.8	-1.3	2.3*	11.4
CC(=O)Nc1cc(C(=O)NCc2ccco2)ccc1Sc1ccc(C)cc1	3.6	/	/	/	/
CN1CCCN(S(=O)(=O)c2cccc(Cl)c2Cl)CC1	94.3*	/	/	/	/
Cn1c(N)c(C(=O)COC(=O)c2ncc(Cl)c(Cl)c2Cl)c(=O)n(C)c1=O	-1.1	/	/	/	/
Cc1ccc(SC(C)C(=O)Nc2ncn[nH]2)cc1 (centres undefined)	-16.3	-2.7	9.8	2.1*	-9.4
C/C=C/COC(=O)c1[nH]c2c(c1C)C(=O)CC(c1ccco1)C2 (centres undefined)	/	64.1	51.2*	1.1	-4.3
CN1Cc2cc(C(=O)c3ccccc3O)cnc2NC1=O	-16.6	9.4	2.4	1.2	-14.7
CCN(CC)c1nc(OCCNC(=O)Nc2ccccc2)nc(N(CC)CC)n1	9.9	-32.6	10.4	2.1*	21.4
O=S(=O)(c1ccc2c(c1)OCCCO2)N1CCNCC1	/	84.3*	84.0*	0.9	-40.3
O=C(CSCc1cccc(Cl)c1)Nc1ccccc1-c1ccccc1	-2.6	/	/	/	/
COc1cc(S(=O)(=O)N(Cc2ccccn2)Cc2ccco2)ccc1-n1cnnn1	54.8*	-2.9	-1.4	/	-9.5
Cc1[nH]nc2ncc(C(=O)c3ccccc3O)cc12	-8.4	-67.7	-38.5	2.1*	20.3
Cc1ccc(S(=O)(=O)Nc2ccc3c4c(cccc24)CC3)c(C)c1	25.3	-6.5	25.2	/	-4.9
Cn1c(CCc2nc3ccccc3[nH]2)nnc1SCC#N	13.1	/	/	/	/
COc1cc([N+](=O)[O-])ccc1NC(=O)CCCOc1cc(C)ccc1C	-0.4	/	/	/	/
Cc1cc(S(=O)(=O)Nc2c(C(=O)O)[nH]c3ccccc23)ccc1F	-29.8	/	/	2*	3.5
COC(=O)c1cscc1NC(C)=O	8.8	-20.4	9.4	1	30.1*
Cn1c(=O)c(C(=O)Nc2ncccc2O)c(O)c2ccccc21	-25.5	/	/	2.2*	/
CN=C(Nc1cc(C)nn1CCC#N)c1ccccc1F	4.9	-14.3	2.7	1	66.9*
CC(Sc1nnc(-c2cccs2)n1Cc1ccccc1)C(=O)NCc1ccc2c(c1)OCO2 (centres undefined)	80.4*	-26.1	-9.6	1.5	/
CCN(CC)CCNc1nc2c(c(=O)[nH]c(=O)n2C)n1CC(O)COc1ccc(Cl)cc1Cl (centres undefined)	-4.9	-19.7	-2.4	2*	-13.1
Cc1cc(C)cc(NC(=O)CC2NCCNC2=O)c1 (centres undefined)	/	-28.7	85.9*	1.1	21.8
COc1ccc(-n2cnnc2SCC(=O)Nc2cccnc2Cl)cc1	-0.8	/	/	/	/
SMILES	E-sel TNF inh	TNFa cytotox	VCAM1 TNFa inh	PLAP activator	cytoskel mod
CCOC(=O)N1CCN(C(=O)c2ccc(Oc3ccc([N+](=O)[O-])cc3)cc2)CC1	61.9*	/	/	/	/
CCSc1nnc(-c2cccs2)o1	100.0*	75.4	44.8	0.7	-30.3
O=C(NCc1cccs1)C(=O)c1cn(CC(=O)N2CCCC2)c2ccccc12	-10.6	/	/	/	/
O=c1cc(CO)oc(CN2CCN(c3ccccc3F)CC2)c1O	12.7	1.7	-13.1	1	24.1
CCOc1ccc2nc(NC(=O)c3ccoc3C)sc2c1	12.0	-14.7	-23.6	1.4	6.4
COc1ccc(C(=O)NNC(=S)NC2CCCCC2)cc1OC	-2.7	4.9	-5.8	2.5*	16.8
CCCn1cnc2cc(NCc3ccccn3)ccc21	/	-8.2	4.3	1.3	1.0
CCOC(=O)C1CCCN(C(=O)COC(=O)c2cc(=O)c3ccccc3o2)C1 (centres undefined)	63.6*	0.8	-5.0	1	-18.4
[N-]=[N+]=CC(=O)CCCN1C(=O)c2ccccc2C1=O	11.3	-8.2	15.1	1.3	-10.8
CCC(CC)n1[nH]c(=O)c2c(C)cc(C)nc21	-22.0	81.0*	49.2	1	3.5
CC(C)CC(=O)n1sc(NC(=O)c2ccccc2)nc1=O	100.0*	-28.8	9.6	1	50.4
Cc1cc(-n2c(C)cc(C(=O)CN3C(=O)NC4(CCCC4)C3=O)c2C)no1	/	-25.9	-7.5	1.1	-9.5
O=C(N/N=C/c1ccc([N+](=O)[O-])s1)c1cccnc1	72.2*	/	/	/	/
CCOc1cc(C(=O)Nc2cccc3ncccc23)cc(OCC)c1OCC	/	30.5	18.1	1.6	53.4*
CCOC(=O)c1cc2c(ccn2C)n1Cc1ccccc1C	37.7	-2.8	6.1	1.2	62.6*
CCc1cc[n+](CC(=O)Nc2ccc(Cl)cc2Cl)cc1	76.8*	/	/	/	/
O=C(O)c1ccccc1NS(=O)(=O)c1ccc2c3c(cccc13)C(=O)N2	-0.7	/	/	1	/
COC(=O)c1cc2sc(Cl)cc2n1CC(=O)Nc1cccc(SC)c1	65.2*	12.5	-6.5	1	33.7
Cc1cc(-n2c(C)cc(C(=O)CN3C(=O)NC4(CCCCC4)C3=O)c2C)no1	11.1	89.8*	-45.9	1.3	0.3
Cc1cc(=O)oc2cc(OCc3nnc(-c4ccccc4Br)o3)ccc12	-7.4	7.8	-4.4	0.9	-25.9
CCCCN1CC(O)=C(c2nc3ccccc3s2)C1=N	-26.0	/	/	1.7	/
COc1cccc(N2C(=O)CC(N3CCC(C(N)=O)(N4CCCCC4)CC3)C2=O)c1 (centres undefined)	-18.5	3.5	8.0	/	-21.6
CCN(C(=O)COC(=O)/C=C/c1cccc([N+](=O)[O-])c1)c1ccccc1	-41.3	/	/	/	/
COc1ccccc1-c1csc(NC(=O)c2ccc(N3C(=O)CCC3=O)cc2)n1	-46.4	/	/	/	/
CCOc1cc(C(=O)Nc2ccc3c4c(cccc24)C(=O)N3CC)cc(OCC)c1OCC	-19.2	6.1	15.1	1.8	-17.8
SMILES	E-sel TNF inh	TNFa cytotox	VCAM1 TNFa inh	PLAP activator	cytoskel mod
CN1CCN(C(=O)c2ccc(Oc3ccc([N+](=O)[O-])cc3)cc2)CC1	30.5	/	/	/	/
COc1cc(C)nc(N(C)S(=O)(=O)c2ccccc2Cl)n1	-16.5	-8.0	9.7	0.8	-17.3
Cn1c(SCC(=O)NC2CCCCC2)nnc1-c1cccc(N)c1	3.2	2.4	53.6*	/	-11.0
CCN1C(=O)c2cccc3c(NC(=O)c4cccc(N5C(=O)CCC5=O)c4)ccc1c23	60.1*	-17.5	0.9	1.2	-25.3
Fc1ccccc1SCc1nnc(-c2ccccc2Br)o1	67.7*	/	/	/	/
Cn1c(NC(=O)c2ccccc2)cc(=O)n(C)c1=O	/	-10.0	4.5	1.2	3.6
Cn1c(=O)c(C(=O)Nc2cccnc2)c(O)c2ccccc21	-4.2	-20.5	9.2	/	17.6
CC(=O)c1ccc(NC(=O)C2Cc3ccccc3CN2C(=O)c2ccccc2)cc1 (centres undefined)	19.1	/	/	/	/
CCOC(=O)c1ccccc1NC(=O)c1ccc(N(C)S(C)(=O)=O)cc1	70.1*	-5.4	-0.6	0.9	-5.2
